Test results as given in PubChem BioAssay.

biological target: Neurogenic locus notch homolog protein 3 (Homo sapiens) (UniProt Q9UM47); test: small molecules binding NOTCH3 protein – biochemical, 635/667 nm fluorescence, primary screen (AID 1096); settings: small-molecule microarray, 635 nm fluorescence, higher = more signal
Sequence (Q9UM47 whole entry, looked up): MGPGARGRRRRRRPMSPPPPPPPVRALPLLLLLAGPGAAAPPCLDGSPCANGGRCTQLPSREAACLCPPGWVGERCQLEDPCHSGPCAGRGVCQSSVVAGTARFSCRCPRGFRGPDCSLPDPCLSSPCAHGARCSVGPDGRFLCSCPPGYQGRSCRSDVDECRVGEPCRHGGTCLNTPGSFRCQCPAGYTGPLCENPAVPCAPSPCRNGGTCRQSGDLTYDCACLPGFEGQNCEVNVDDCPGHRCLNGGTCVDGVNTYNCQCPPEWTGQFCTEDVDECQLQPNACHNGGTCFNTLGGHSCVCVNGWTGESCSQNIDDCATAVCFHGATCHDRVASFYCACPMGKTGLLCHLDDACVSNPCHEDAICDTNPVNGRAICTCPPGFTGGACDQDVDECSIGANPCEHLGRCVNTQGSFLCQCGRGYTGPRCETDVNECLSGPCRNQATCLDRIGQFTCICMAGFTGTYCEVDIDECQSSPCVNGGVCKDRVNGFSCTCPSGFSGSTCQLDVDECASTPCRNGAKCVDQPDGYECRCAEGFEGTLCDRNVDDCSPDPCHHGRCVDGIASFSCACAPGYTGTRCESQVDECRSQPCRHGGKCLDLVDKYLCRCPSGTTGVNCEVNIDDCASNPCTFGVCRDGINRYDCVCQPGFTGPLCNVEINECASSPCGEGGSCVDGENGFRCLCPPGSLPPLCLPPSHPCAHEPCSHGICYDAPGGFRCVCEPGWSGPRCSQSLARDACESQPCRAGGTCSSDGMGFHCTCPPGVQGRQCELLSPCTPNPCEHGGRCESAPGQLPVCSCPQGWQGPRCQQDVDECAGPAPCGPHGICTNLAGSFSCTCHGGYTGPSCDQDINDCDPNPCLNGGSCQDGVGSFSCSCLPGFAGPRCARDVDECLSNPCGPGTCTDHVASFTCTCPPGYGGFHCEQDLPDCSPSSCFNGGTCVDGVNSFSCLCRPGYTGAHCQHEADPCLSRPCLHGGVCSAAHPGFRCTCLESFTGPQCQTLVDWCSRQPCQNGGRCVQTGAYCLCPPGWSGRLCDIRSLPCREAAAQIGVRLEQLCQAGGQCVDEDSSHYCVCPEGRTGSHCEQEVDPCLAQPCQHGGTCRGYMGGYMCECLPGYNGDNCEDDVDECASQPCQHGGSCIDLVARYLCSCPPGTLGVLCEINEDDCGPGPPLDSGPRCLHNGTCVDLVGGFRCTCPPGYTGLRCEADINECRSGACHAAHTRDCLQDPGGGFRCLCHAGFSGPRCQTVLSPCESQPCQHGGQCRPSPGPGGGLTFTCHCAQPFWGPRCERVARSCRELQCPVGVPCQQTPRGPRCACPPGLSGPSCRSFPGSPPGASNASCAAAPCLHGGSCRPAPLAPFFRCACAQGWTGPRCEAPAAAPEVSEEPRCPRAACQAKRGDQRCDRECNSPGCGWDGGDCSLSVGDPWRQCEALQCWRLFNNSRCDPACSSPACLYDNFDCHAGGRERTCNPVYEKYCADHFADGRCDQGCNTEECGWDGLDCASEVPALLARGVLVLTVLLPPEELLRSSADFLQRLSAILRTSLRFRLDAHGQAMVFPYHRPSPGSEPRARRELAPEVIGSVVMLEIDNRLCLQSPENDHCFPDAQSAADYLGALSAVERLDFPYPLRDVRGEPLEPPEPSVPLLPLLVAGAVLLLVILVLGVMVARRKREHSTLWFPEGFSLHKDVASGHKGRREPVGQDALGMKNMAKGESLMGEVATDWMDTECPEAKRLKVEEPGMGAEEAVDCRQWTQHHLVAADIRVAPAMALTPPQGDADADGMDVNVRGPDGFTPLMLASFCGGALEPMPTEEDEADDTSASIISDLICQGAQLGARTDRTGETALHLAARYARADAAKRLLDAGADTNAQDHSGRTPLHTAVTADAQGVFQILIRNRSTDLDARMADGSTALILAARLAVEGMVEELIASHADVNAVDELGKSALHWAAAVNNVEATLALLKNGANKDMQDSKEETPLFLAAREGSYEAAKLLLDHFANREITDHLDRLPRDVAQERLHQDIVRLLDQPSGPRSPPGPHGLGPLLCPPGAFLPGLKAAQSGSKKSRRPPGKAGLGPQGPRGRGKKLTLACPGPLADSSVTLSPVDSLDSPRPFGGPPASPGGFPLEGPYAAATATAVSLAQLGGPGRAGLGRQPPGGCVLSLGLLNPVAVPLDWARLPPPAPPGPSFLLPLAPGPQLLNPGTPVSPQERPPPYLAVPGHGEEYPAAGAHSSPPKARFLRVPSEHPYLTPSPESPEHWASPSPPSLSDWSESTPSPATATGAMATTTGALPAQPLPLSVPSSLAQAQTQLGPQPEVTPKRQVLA

Row | Structure (SMILES) | composite z-score
1 | O=C(O)C1=CC[C@H]2C(=O)N(c3ccccc3)C(=O)[C@@H]12 | 1.06
2 | C=CC[C@H](OC(=O)Nc1ccc(SC)cc1)c1ccc(O)c(F)c1 | 0.223
3 | COC(=O)C1(CC(C)C)C=C2C(=C(C)C(=O)C2C)CN1 (stereo not given) | 0.379
4 | [N-]=[N+]=NCc1ccccc1C[C@]1(C(=O)N2CCCCC2)COC(c2ccc(OCCCO)cc2)=N1 | 0.202
5 | C=C[C@H](C)[C@@H](OC(=O)Nc1ccc(SC)cc1)c1ccc(OCCO)cc1 | 0.487
6 | COC(=O)Cn1c(C(=O)N(C)C)cc2c1C[C@H]1CN(C(=O)c3ccccc3)[C@@](Cc3ccccc3)(C(=O)OC)[C@@H]21 | 0.0571
7 | O=C1c2ccccc2[C@](Cc2ccccc2I)(C(=O)NCCN2CCOCC2)[C@H](c2ccc(CO)cc2)N1Cc1ccccc1C(F)(F)F | 1.01
8 | Cc1ccc(S[C@]2(C(=O)NCCN3CCOCC3)CC(=O)N(C(C)C)[C@@H]2c2ccc(CO)cc2I)cc1 | 0.0467
9 | C=C(CCCC)C(=O)CC[C@H](OC(=O)c1ccccc1-c1ccccc1C(=O)O)c1cccc(OCCO)c1 | -0.186
10 | [N-]=[N+]=Nc1ccccc1C[C@@]1(C(=O)NCc2ccccc2)N=C(c2ccc(OCCCO)cc2)O[C@@H]1c1ccccc1 | 1.03
11 | C=CCNC(=O)[C@@H]1[C@H]2C(=O)O[C@H](c3ccccc3)[C@H](c3ccccc3)N2[C@H](c2ccc(OCCO)cc2)[C@@]12C(=O)Nc1ccc(C#CC3=CCCCC3)cc12 | 1.14
12 | CC(C)C[C@@H]1NC(=O)[C@H]2C[C@@H](C(=O)O)[C@@H](c3cccc(OCCO)c3)N2C1=O | 0.632
13 | CC(C)c1ccc(NN2C(C(O)C(C)c3ccccc3)C=CC3C(=O)N(c4ccccc4)C(=O)C32)cc1 (stereo not given) | 1.07
14 | Cc1ccc(S(=O)(=O)N2[C@@H](c3ccccc3)C(C(=O)O)=C[C@H]2C(C)(C)C)cc1 | 1.08
15 | CCOC(=O)C1=CC[C@@H](c2ccccc2)N(S(=O)(=O)c2ccc(C)cc2)[C@@H]1C#N | 0.749
16 | COCCOC(=O)N1C(=O)[C@@]2(c3cc(C#CCC(C(=O)OC)C(=O)OC)ccc31)[C@H](C(=O)N1CCc3cc(OC)c(OC)cc3C1)[C@H]1C(=O)O[C@H](c3ccccc3)[C@H](c3ccccc3)N1[C@@H]2c1ccccc1OCCO | 1.01
17 | CN(C)CCCC[C@@H]1NC(=O)[C@H]2C[C@@H](C(=O)NCCCCCCNC(=O)CS)[C@@H](c3cccc(OCCO)c3)N2C1=O | -0.289
18 | COc1cc2c(cc1O)C(C)N(Cc1sc3ccccc3c1Cl)CC2 (stereo not given) | -0.88

Row | Structure (SMILES) | composite z-score
19 | COCCOC(=O)N1C(=O)[C@@]2(c3cc(C#CCC(C(=O)OC)C(=O)OC)ccc31)[C@H](c1ccc(O)cc1)N1[C@H](c3ccccc3)[C@H](c3ccccc3)OC(=O)[C@H]1[C@@H]2C(=O)N1CCc2cc(OC)c(OC)cc2C1 | 0.8
20 | CCOC(=O)C1=CCC(c2ccncc2)N(S(=O)(=O)c2ccc(C)cc2)C1 (stereo not given) | 1.09
21 | COC(=O)[C@@]1(Cc2ccc(F)cc2)[C@H]2c3cc(C(=O)N4CCCC4)n(Cc4ccc(C(F)(F)F)nc4)c3C[C@H]2CN1C(=O)c1ccccc1 | 1.03
22 | CC(C)(C)OC(=O)CC[C@@]1(C(N)=O)N=C(c2ccc(OCCCO)cc2)O[C@@H]1c1ccccc1CN=[N+]=[N-] | 0.851
23 | C=CCNC(=O)[C@H]1[C@@H]2C(=O)O[C@@H](c3ccccc3)[C@@H](c3ccccc3)N2[C@@H](c2ccc(OCCO)cc2)[C@]12C(=O)N(C(=O)OCCOC)c1ccc(C#CCC(C(=O)OC)C(=O)OC)cc12 | 1.08
24 | C=CCOC(=O)[C@H]1[C@@H]2C(=O)O[C@@H](c3ccccc3)[C@@H](c3ccccc3)N2[C@@H](c2ccc(OCCOC(=O)[C@@H]3C[C@@H]4C(=O)N[C@@H](Cc5ccccc5)C(=O)N4[C@@H]3c3ccc(O)cc3)cc2)[C@]12C(=O)Nc1ccc(I)cc12 | 0.918
25 | CCN1C(=O)C2CC(=O)C3C(CN(S(=O)(=O)c4ccc(C)cc4)C3c3ccc(C)cc3)C2C1=O (stereo not given) | 0.627
26 | C=C(C)C1CN([C@H](CO)c2ccccc2)C(=O)/C1=C\c1ccccc1 (stereo not given in full) | 0.0584
27 | C=C(COC)C(=O)CC[C@H](OC(C)=O)c1ccc(CO)o1 | 0.651
28 | COC(=O)C(CC#Cc1ccc2c(c1)[C@]1(C(=O)N2)[C@H](C(=O)NC[C@H](O)c2ccccc2)[C@H]2C(=O)O[C@H](c3ccccc3)[C@H](c3ccccc3)N2[C@@H]1c1ccc(O)cc1)C(=O)OC | 0.401
29 | C=C[C@H](OC)[C@@H](O)c1ccc(OC)c(O)c1 | -0.436
30 | CC[C@@H](O[Si](C#C[Si](C(C)C)(C(C)C)C(C)C)(C(C)C)C(C)C)c1cn(Cc2cccc(Cl)c2)nn1 | 0.932
31 | COC(=O)C1=CC(c2ccc(CO)cc2)=CC(C2CC2)N(Cc2cc3c(cc2Br)OCO3)C=C1C(=O)OC (stereo not given) | 1.11
32 | O=C(NCCN1CCOCC1)[C@@H]1c2ccccc2C(=O)N(CC23CC4CC(CC(C4)C2)C3)[C@H]1c1ccc(CO)cc1 | 1.05
33 | COCCCNC(=O)[C@@]1(CCC(=O)OC(C)(C)C)N=C(c2ccc(OCCCO)cc2)O[C@H]1c1ccccc1 | 0.275
34 | CN1C2C=C(c3ccc(CO)cc3)C(C3C(=O)N(C(N)=O)C(=O)C32)C1C1CC1 (stereo not given) | -0.607
35 | N#Cc1ccc(NN2C(C(O)c3ccc(B(O)O)cc3)C=CC3CN(c4ccccc4)C(=O)C32)cc1 (stereo not given) | 0.0787
